About 8,600 (12%) of roughly 69,000 compounds showed an effect of 50% or more. The entries come from a sample that favours strong results as a whole.

This is an account of results in ChEMBL document CHEMBL4513216, “Probing the Open Global Health Chemical Diversity Library for Multistage-Active Starting Points for Next-Generation Antimalarials” (ACS Infect Dis, 2020).

For this experiment, the system named is Plasmodium berghei. Put plainly: Screen against P. berghei liver stage (PbLuc), transformed with Luciferase, at 10uM. Particulars: tested at 10 uM. In kind it is functional, HepG2.
For `CN(c1cccnn1)[C@@H]1CC[C@@H]2CN(Cc3ccccc3C(=O)O)C[C@@H]21`, the INHIBITION was determined as 19.65%.
`CCc1cnc(C)nc1N1CCC(Cc2cccc(C(=O)O)c2)C1` (stereo not drawn): the INHIBITION is recorded as 47.2%.
Regarding `CCC(C)NC(=O)c1cc(S(N)(=O)=O)c(Br)s1` (stereo not drawn), the INHIBITION is on record as 14%.
To `COCC1N(C(=O)N2CCOCC2)C2CCC1(O)CC2` (stereo not drawn) belongs 33.6%.
To `O=C(CCCn1cncn1)NC1(c2ccccc2)CCC1` belongs -21.5%.
To `CO[C@H]1CN(C(=O)OC(C)(C)C)CC1NCc1cccn1C` (stereo partly drawn) belongs 54.5%; to `CN(C)C1(CNC(=O)CC=Cc2ccc(F)cc2)CCOCC1`, -18%; to `O=C(NCCCN1CCOCC1)c1ccc(-c2ccccc2)[nH]c1=O`, 41.4%.
Take `Cc1cccc(CN2C(=O)C[C@H]3[C@@H]2CCN3Cc2ccc(F)cc2)n1`: the INHIBITION is on record as -4.82%.
To `COCc1ncc(CN2CCC(Oc3ccccc3OC)CC2)cn1` belongs -20.6%.
As to `Cc1noc([C@@H]2C[C@H]3CN(CC4CCOCC4)C[C@H]3O2)n1`, the INHIBITION is recorded as -7.7%.
The value for `Cc1cc2c(=O)n3c(nc2s1)CCN(C(=O)c1scnc1C)CC3` was 40.9%; that for `CNc1nc(C(=O)N2CCC3(CCCN(CCOC)C3=O)C2)cs1` (stereo not drawn) was 36.2%; that for `CCN(CC)C(=O)c1ccc(Cl)c(NC(=O)c2csnn2)c1` was 28.5%.
To `Cc1ccnc(C(NC(=O)c2sc(C)nc2C)C2CC2)n1` (stereo not drawn) belongs 63.5%; to `O=C(NCCOc1ccc2c(c1)OCO2)N1CCC1`, 23.4%.
The value for `CNc1nc(CNC(=O)Nc2cccc(Cl)c2Cl)cs1` was -15.467%; that for `CN1CCN(C(=O)c2cccn2C)Cc2cccnc21` was 16.4%.
As to `CCOCc1ncn2c1CN(S(=O)(=O)c1ccc(C)cc1)CC2`, the INHIBITION turned out to be -51.9%.
Turning to `CC(NC(=O)CCn1cncn1)c1nnc2n1CCCCC2` (stereo not drawn), the INHIBITION was determined as 39.2%.
To `CS(=O)(=O)N1CCOCC2(CCN(C(=O)c3cccnc3)CC2)C1` belongs 18.5%.
As for `CCC[C@H]1CN(Cc2cc(C#N)n(C)c2C)C[C@@H]1NS(=O)(=O)CC`, the INHIBITION came to 61.8%.
The value for `CC(C)COCCCNC(=O)NC(C)c1ccc(-n2cncn2)cc1` (stereo not drawn) was -12.3%.
For `Cc1nc(C2CCCN2CCCS(N)(=O)=O)no1` (stereo not drawn), the INHIBITION amounted to 22.5%.
Consider `Cc1cc(CN(C)Cc2ncc(C(C)(C)C)o2)no1`, for which the INHIBITION was -30.5%.
The value for `Cc1nc(CN2CCCN(C(=O)COCC3CC3)CC2)cs1` was 43.2%.
To `Cn1nc(C2CCCN2)c2c(C(=O)NCC(F)(F)F)cc(C3CC3)nc21` (stereo not drawn) belongs 28.4%.
To `Cn1cnc2ccc(NC(=O)CCCn3cccn3)cc2c1=O` belongs 2.84%.
As to `CC(C)Nc1cc(N2CCC(n3cc(CCO)nn3)CC2)ncn1`, the INHIBITION was determined as 19.3%.
On to `CN(C)S(=O)(=O)N1CCN(C(=O)c2cc(-c3ccccc3)[nH]n2)CC1`, for which the INHIBITION turned out to be 18.5%.
To `CCn1ncc2c1C(COCC1CC1)CN(c1ccc(C)nn1)C2` (stereo not drawn) belongs 86.2%; to `c1ccc2nc(N3CCCC3c3nnc4n3CCCCC4)cnc2c1` (stereo not drawn), 42.8%; to `Cc1cc(C)c2nc(C)c(C(=O)N3CCC(N4CCCC4)CC3)cc2c1`, 31%.
Turning to `CN1CC2(CCN(C(=O)c3ccc(-n4cccn4)cc3Cl)C2)OC1=O` (stereo not drawn), the INHIBITION is reported as 32.5%.
Turning to `CN1CCC/C1=N\S(=O)(=O)c1ccc(NC(=O)Cc2cccs2)cc1`, the INHIBITION is recorded as -6.14%.
To `CS(=O)(=O)c1cc(Cl)cnc1C1CCN(C(=O)C2CCOCC2)CC1` belongs 24.8535%.
To `COCCC(=O)NCC1COc2cc(OC)ccc2C1` (stereo not drawn) belongs 72.7%.
The value for `CN1CCN(c2ncccn2)CC1C(N)=O` (stereo not drawn) was -7.66%.
On to `CNS(=O)(=O)c1cccc(C(C)NCc2ccco2)c1` (stereo not drawn), for which the INHIBITION is 55.1%.
On to `Cc1cc(C(=O)N2CCCN(c3nccs3)CC2)c(C)n1C(C)C`, for which the INHIBITION stood at -26.3%.
The value for `Cc1ccc2c(c1)C1(CC2)CCN(c2nncs2)CC1` was 56.8%; that for `CN(C)CC1(O)CCCN(Cc2cnc(-c3ccco3)nc2)CC1` (stereo not drawn) was 6.28%.
To `Cc1noc(C)c1S(=O)(=O)N1CCC(Oc2ccccn2)CC1` belongs 45.7%; to `COCCN1CCC(CNC(=O)Nc2ccc(SC(F)(F)F)cc2)C1` (stereo not drawn), 66.5%.
The value for `CSc1nc2ccsc2c(=O)n1CC(=O)NC1CCCC1` was -58.7%; that for `CC(C)n1ccnc1CN1CCOC(CCc2ccccc2)C1` (stereo not drawn) was 9.34%.
Regarding `COc1cc(N2CC3(CCN(S(C)(=O)=O)C3)C2)ncn1`, the INHIBITION was -21.7%.
To `O=C(CCc1cccs1)N1CCC(N2CCNC2=O)CC1` belongs 27.8%.
To `Cc1cc(C)c2nc(CN(C)C(C)c3ccncn3)cc(O)c2c1` (stereo not drawn) belongs -33.3%; to `Cc1ncsc1CNC(=O)N(CCCO)C1CCc2ccccc21` (stereo not drawn), -7.35%.
The value for `Cc1noc(C)c1-c1cccc(C2CCN(CC(=O)N(C)C)CC2)n1` was 8%; that for `CN1CCC2(COCCN(Cc3cccc(C#N)c3)C2)C1` (stereo not drawn) was 89.6%.
Take `COc1cc2c(cc1CN1CCn3c(CO)nnc3C1)CCC2`: the INHIBITION was 3.91%.
The value for `Cc1cccc(-c2ccc(C(=O)N3CCN(C4CC4)CC3)c(=O)[nH]2)c1` was 21.8%; that for `CCOCCN1Cc2ncn(C)c2C(COCC2CCOCC2)C1` (stereo not drawn) was 36.9%; that for `COc1ccccc1CN(C)C(=O)CN1C(=O)OC[C@@H]1c1ccccc1` was 28.5%.
Regarding `CCO[C@@H]1CO[C@@]2(CCCN(S(=O)(=O)c3ccccc3)C2)C1`, the INHIBITION is on record as 64.9%.
To `Cc1nc(C)n(CCNC2CCN(c3ncnc4c(C)csc34)CC2)n1` belongs -12.4%; to `NC(=O)C1CNCCN1C(=O)COc1ccccc1` (stereo not drawn), 36%; to `Cc1nc(SC2CCN(c3sccc3C#N)C2=O)oc1C` (stereo not drawn), 51.5%.
To `CCCC(=O)N(CCCN1CCOCC1)c1nc2c(F)cccc2s1` belongs 32.1%; to `CC(C)Nc1ncnc2c1CCN(Cc1ccoc1)CC2`, -22.1%.
To `N#Cc1c(F)cccc1Nc1cnn(CC(=O)N2CCOCC2)c1` belongs 19.2%; to `COc1ccccc1N1CCC(N2CCOCC(CO)C2)CC1` (stereo not drawn), 39%.
Take `CC(C)=CCN1CCN(C(=O)C2CC2)CC1`: the INHIBITION stood at 21.5%.
The value for `COc1ccc(C(=O)NCCCNc2ccc(C(F)(F)F)cn2)cc1` was 34.15%.
Regarding `CCOc1ccc(CNCC(O)c2ccccc2)cc1Cl` (stereo not drawn), the INHIBITION is recorded as 59.5%.
`O=C(c1ccoc1)N1CC[C@H]2[C@H]1CCN2S(=O)(=O)C1CC1`: the INHIBITION was 44.8%.
Regarding `CCOc1ccccc1CC(=O)N1C[C@H](C2CC2)[C@@H](N)C1`, the INHIBITION was determined as 2.66%.
To `Fc1ccc(C2(NCc3ccccc3)CCOCC2)cc1` belongs 4.48%.
On to `CN(C)c1cc(C(=O)N2CCCN(Cc3cscn3)CC2)ccn1`, for which the INHIBITION was 20.1%.
To `COCc1ccccc1NC(=O)[C@@H]1CCCN1C(=O)c1ccco1` belongs 39.2%; to `COCCCN(C)C1CCCN(Cc2noc(C3CC3)n2)C1` (stereo not drawn), 44.1%; to `O=C(c1ccc(N2CCOCC2)cc1)N1CCCC(n2ccnc2)C1` (stereo not drawn), 41.415%.
The value for `c1ccc(-n2cncn2)c(CNCCn2cccn2)c1` was -14.2%.
In the case of `CC(C)C[C@H](NC(=O)Cc1csc(-c2cccc(Cl)c2)n1)C(=O)O`, the INHIBITION turned out to be 40.8%.
To `CCOCCN1CCN(Cc2nnc(C3CC3)o2)CC1` belongs 12.6%.
`CNC(=O)C1Cn2ccnc2C2(CCN(C(=O)c3ccoc3C)CC2)O1` (stereo not drawn): the INHIBITION is -7.7%.
To `Cc1ncsc1CN(Cc1ccccc1)Cc1ncc[nH]1` belongs 46.6%; to `Cc1ccccc1C(=O)N1CCC(n2nnc3cc(F)ccc32)CC1`, -30.1%.
As for `CCc1cc(N2CCC(n3cc(C(=O)NCC(C)C)nn3)CC2)ncn1`, the INHIBITION was 71.4%.
As for `Fc1cnc(N2CCO[C@H]3CN(CC4CCC4)C[C@H]32)nc1`, the INHIBITION is 12.2%.
To `CCCC(C)C(=O)N1CCC(n2cccc2C(=O)OC)CC1` (stereo not drawn) belongs 12.2%; to `CN(Cc1ccco1)C1CCC12CCN(C(=O)c1ccnnc1)CC2` (stereo not drawn), -39.3%; to `CN(C(=O)C1CCN(Cc2cnc3ccccn23)CC1)c1ccccc1`, 58.2%.
`NC(=O)c1c[nH]nc1NC(=O)c1ccc(Cl)cc1`: the INHIBITION is reported as -6.3%.
To `CCCC(O)CN1CCC(=O)N(Cc2ccccc2)Cc2ccccc21` (stereo not drawn) belongs -30%; to `Cn1cccc1C(=O)N1CCC2(CC1)CN(c1ccsc1)C(=O)CO2`, 71.9%.
To `COc1cc(C)ccc1C(=O)N1C[C@@H](CN(C)CCO)[C@@H](CO)C1` belongs -1.38%; to `CC(C)Cn1cc2nc(N3CCCC3)[nH]cc-2c1=O`, 47.4%.
To `O=c1[nH]c2ncccc2n1C1CCCC1` belongs 9%; to `Cc1ccoc1CNC(C)c1nnc2n1CCCC2` (stereo not drawn), 34.1%.
`COCCNC(=O)CNC(=O)c1nc(Cc2c(Cl)cccc2Cl)no1`: the INHIBITION came out at 9%.
The value for `CCOc1ccc([C@@H]2N[C@H](c3nccs3)Cc3ccsc32)cc1OC` was 69.25%; that for `CCNC(=O)CN1CCC(OCC2CCCO2)CC1` (stereo not drawn) was 68.8%.
For the compound `Cc1nc(CN2C[C@@H]3CN(C(=O)c4ccnnc4)C[C@@H]3C2=O)cs1`, the INHIBITION amounted to 13.6%.
The value for `COc1cccc(OC2CN(C(=O)c3cc(CC(C)C)nn3C)C2)c1` was 79.2%; that for `CCc1nc(CCNS(=O)(=O)c2cccc(C(=O)N(C)CC)c2)cs1` was 55.4%.
In the case of `Cc1cc(C)nc(Nc2cccc(C3CCCN(C)C3)n2)n1` (stereo not drawn), the INHIBITION is 28.4%.
To `O=C(c1ccc[nH]1)N1C[C@H](OCc2ccccn2)[C@H]2COC[C@H]21` belongs 64.8%; to `O=C(COCCc1ccccc1)N1CCCC(n2cncn2)C1` (stereo not drawn), 7.12%; to `Cc1ccc(=O)n(CC2(O)CCN(Cc3cc(C)c(O)c(C)c3)CC2)n1`, 42.1%.
The value for `Cc1ccc(-c2cc(C(=O)NCCN3CCCS3(=O)=O)[nH]n2)cc1` was -8.15%.
